In the library only some 0.51% were active in any assay of this set; here they are far more common.
Vif-APOBEC3G blk – Vif-A3G binding inhibition. 0.076% of 410,000 active. Q9HC16. HeLa A3G-eYFP + Vif (tagged APOBEC3G with the HIV-1 protein that degrades it), YFP fluorescence, overnight. Potency, µM (titrated, usually from 46.1 µM), inactives show top-dose activity, negative = active, usual class: inhibitors; also: % is scaled to controls: 0 for no effect and ±100 for the full control effect; nearly all actives have a fitted effect of over 60% in size
Target sequence (Q9HC16 whole entry, looked up): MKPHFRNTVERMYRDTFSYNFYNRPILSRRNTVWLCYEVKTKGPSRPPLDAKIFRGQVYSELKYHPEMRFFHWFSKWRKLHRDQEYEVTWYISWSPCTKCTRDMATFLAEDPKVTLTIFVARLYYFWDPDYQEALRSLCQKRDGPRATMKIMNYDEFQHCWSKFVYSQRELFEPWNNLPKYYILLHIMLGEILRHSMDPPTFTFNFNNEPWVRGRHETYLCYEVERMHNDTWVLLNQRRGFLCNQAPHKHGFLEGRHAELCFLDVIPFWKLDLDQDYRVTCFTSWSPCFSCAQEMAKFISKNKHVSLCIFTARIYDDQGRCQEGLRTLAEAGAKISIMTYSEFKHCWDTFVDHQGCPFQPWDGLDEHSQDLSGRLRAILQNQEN
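HeLa cells stably expressing Vif and C-terminally eYFP-tagged A3G, seeded overnight at 37 deg C, then exposed to compound by pintool overnight at 37 deg C. Rise in yellow fluorescence (Ex 488/Em 500-530, Acumen) marks blocked Vif-driven A3G degradation.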
PINK1 modulator – modulators of PINK1 expression. Potency, µM (titrated, usually from 76.6 µM), inactives show at the highest dose activation (PINK1 increase), actives largely listed as activators. PINK1 immunofluorescence, high-content cytometry, 24 h. 0.2% of 410,000 active. AID 624263; active = well fitted activation curve with a large enough effect; inconclusive = small, poorly fitted or top-dose-only effect; cell line not stated here; also: % of control where 0% means no effect; nearly all actives have a fitted effect of over 65% in size
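PINK1 protein, normally rapidly degraded, was detected by immunofluorescence after 24 hour compound treatment of a stable cell line. Titration data (5 concentrations) came from laser-scanning cytometry, with CCCP-treated wells as controls.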
Epigenetic reg – derepresses silenced GFP reporter in murine cells; murine LDR cells, GFP reporter derepression, 30 h; Potency, µM (series often up to 53.9 µM), for the others: top-dose GFP activation, usual class: activators; 0.2% of 280,000 active; also: % of control where 0% means no effect; nearly all actives have a fitted effect of over 60% in size
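In this reporter-derepression format, murine cells bearing a silenced integrated CMV-GFP locus incubate with test compound (30 h, 37 C), then are washed and imaged; fluorescent objects of 20–120 um count as induced cells.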
Vif-A3F inh – blocks the Vif interaction with APOBEC3F; HeLa A3F-eYFP + Vif (tagged APOBEC3F with the HIV-1 protein that degrades it), YFP fluorescence increase; Potency, µM (doses to about 46.1 µM), without a hit: top-dose activity, negative = active; 0.2% of 390,000 active; also: % of control where 0% means no effect; nearly all actives have a fitted effect of over 65% in size
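Fluorescence increase (Ex 488/Em 500-530) after overnight compound treatment at 37 deg C flags inhibition of Vif-driven A3F-eYFP loss in stable HeLa A3F-eYFP/Vif cells seeded overnight beforehand.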
The depositor's hits bear a star; ? = inconclusive; · = not tested or not shown; [ ] = another dose, or the depositor's remark. Unless noted, calls follow the shape of the dose curve; as a rule, active = well fitted curve in the direction sought with a large enough effect; inconclusive = small, poorly fitted or top-dose-only effect, or another doubt; inactive = no such curve, though single readings can be large; an effect the other way counts as inactive or inconclusive. Potency is read from the fitted curve at half-maximal effect.

SMILES	Vif-APOBEC3G blk	PINK1 modulator	Epigenetic reg	Vif-A3F inh
CC(NC(=O)/C(C#N)=C/c1ccco1)c1ccccc1 (stereo unspecified)	0%	-1%	-1%	-6%
COc1cc(/C=C2\SC(N)=NC2=O)cc(Cl)c1O	-18%	4%	·	11µM*
COC(=O)[C@@H]1CCCN1C(=O)c1c(OC)cc(=O)n2c1CCN(Cc1ccc3c(c1)OCCO3)CC2	·	0%	·	·
CCCCc1c(C)c(C#N)c2[nH]c3ccccc3n2c1=O	-1%	40µM*	-1%	-11%
CCOC(=O)N1CCN(/C=C(\C#N)c2nc3ccccc3s2)CC1	22µM*	4%[38.3 µM]	8%	25µM*
COc1ccc(C(=O)/C(C#N)=N/Nc2ccc([N+](=O)[O-])cc2)cc1	-15%	4.5µM*	-2%	-12%
CCN(CC)C1=CC2=CC(=C(C#N)C#N)CCC2CC1 (stereo unspecified)	7%	?	3%	?
CCc1ccc(Nc2n[n+](-c3ccccc3)c(-c3ccc(SC)cc3)s2)cc1	0%	35µM*	·	0%
Cc1cc(N2CCCC2)ccc1/C=C1/C(=O)N(C)C(=S)N1C	?	17%	?	11µM*
CN(C)c1ccc(/C=C2/C[N+](C)(C)C/C(=C/c3ccc(N(C)C)cc3)C2=O)cc1	?	2%	·	10µM*
CN(C)c1ccc(/C=N/N(CCO)C2=NS(=O)(=O)c3ccccc32)cc1	5%	16%	·	22µM*
C=CCN1C(=O)/C(=C/c2ccc(OCC(=O)O)cc2)S/C1=N/c1nccs1	1%	2%	2%	8%
COc1cccc(CN2C(=O)NC(C)(C3CCN(Cc4cc(F)cc(F)c4)CC3)C2=O)c1OC (stereo unspecified)	·	0%	·	·
COCc1nc2ccccc2n1Cc1ccccc1	2%	-1%	1%	-3%
Cc1cnc(SCc2ccccn2)nc1C1CCCN(C(=O)c2scc3c2CCCC3)C1 (stereo unspecified)	·	1%	·	·
CC(C)(C)C(=O)c1sc2nc(-c3cccs3)cc(C(F)(F)F)c2c1N	?	10%	11µM*	2.8µM*
CCSc1nnc(NC(=O)[C@@H](NC(=O)c2cccc(C)c2)C(C)C)s1	0%	2%	0%	5%
O=C(N=c1ccn(-c2nc3ccccc3nc2NS(=O)(=O)c2ccc(Cl)cc2)cc1)c1cccs1	-14%	?	?	7.9µM*
CCOc1ccc(C(NC(=O)CC)c2c(O)ccc3ccccc23)cc1 (stereo unspecified)	?	6%	·	-9%
COC(=O)CCc1nc2ccccc2[nH]c1=O	-9%	4%[38.3 µM]	-1%	-10%
Cc1n[nH]c(=S)n1/N=C/c1ccccc1OCc1ccc(Cl)cc1Cl	-1%	13µM*	6%	-7%
Oc1sc(C=Nc2ccc(F)cc2)c2ccccc12	?	7%	?	2.8µM*
CCSC1=N/C(=C\C=C2/Oc3ccccc3N2CC)C(=O)S1	7.1µM*	19%	11µM*	6.3µM*
CCNc1ncc2nc(-c3ccc(Cl)cc3)c(=O)n(-c3ccccc3)c2n1	·	13µM*	·	·
O=S1(=O)CCO[C@H]2CCCC[C@@H]2N1Cc1ccccc1F	-1%	·	·	·
SMILES	Vif-APOBEC3G blk	PINK1 modulator	Epigenetic reg	Vif-A3F inh
COc1ccc(C(NC(=O)C(C)C)c2ccc3cccnc3c2O)cc1 (stereo unspecified)	-22%	1%	3.5µM*	-5%
O=C(Cn1cc2ccccc2n1)N1CCOc2ccc(C(O)C3CCCCC3)cc2C1 (stereo unspecified)	·	2%	·	·
COc1ccc(C(=O)Nc2cc(C(C)=O)c(/C=C/N(C)C)oc2=O)cc1	?	0%	5%	?
S=C(c1cn(CCOc2ccccc2)c2ccccc12)N1CCCC1	0%	?	-5%	7%
FC(F)(F)c1cnc(NNC(=S)Nc2ccccc2Cl)c(Cl)c1	1%	?	2%	-7%
COc1ccc(CN2CCc3nnc(CCc4ccccc4)n3CC2)c(OC)c1C	·	0%	·	·
CCCCCCCCCC[n+]1ccc(/C=C/c2c[nH]c3ccccc23)cc1	7%	·	·	·
Cc1nonc1CN(C)C(=O)C1CC12CCN(C(=O)/C=C/c1cccc(Cl)c1)CC2 (stereo unspecified)	·	0%	·	·
c1ccc2c(c1)Cc1cc3ccccc3nc1-2	?	7%	0%	10µM*
CN(C)c1ccc(/C=C(/C#N)C(=O)Nc2nc3c(s2)CCN(Cc2ccccc2)C3)cc1	5.6µM*	?	·	?
COc1ccc(C)cc1Nc1n[n+](-c2ccccc2)c(-c2cc([N+](=O)[O-])cc(OC)c2O)s1	-9%	8%	·	22µM*
S=c1[nH]cnc2sc(-c3ccccc3)cc12	-4%	-1%	1%	5.6µM*
Cc1cc(C)cc(Nc2nc3ccccc3c(=O)[nH]2)c1	10%	-4%	2%	?
O=C(CN1Cc2ccccc2OC(c2ccsc2)C1)NCc1ccc2c(c1)OCO2 (stereo unspecified)	·	-1%	·	·
CCCCN(CCCNC(=O)c1cc(Nc2cccc(SC)c2)nc2ccccc12)Cc1ccccc1	?	6%	35µM*	0%
COc1ccc(C=CC(=O)c2ccc(OC)c(OC)c2)cc1O	-26%	-1%	·	-5%
COC(=O)c1c(OCc2ccccn2)cc(=O)n2c1CCN(Cc1cccc(C(F)(F)F)c1)CC2	·	1%	·	·
CCOC(=O)/C(=C\c1ccc([N+](=O)[O-])o1)NC(=O)c1ccccc1	?	·	0%	-16%
O=C(CN1CC[n+]2c(-c3cccs3)csc21)c1ccc(-c2ccccc2)cc1	2%	16µM*	0%	15%
COc1cccc(C2(CC(=O)N3CCN(c4ccccn4)CC3)CC(=O)N(C3CCCC3)C2=O)c1 (stereo unspecified)	·	-1%	·	·
CN(C)c1ccc(/C=C/c2ccnc3c(Cl)cccc23)cc1	3.5µM*	·	·	·
O=C(NCC1Cc2cccc(-c3cccnc3)c2O1)c1ccc2cc[nH]c2c1 (stereo unspecified)	·	0%	·	·
c1ccc(-c2ncnc3nc4n(c23)CCC4)cc1	1%	7.9µM*	0%	-10%
O=C1Nc2ccc(Br)cc2C1(O)c1ccccc1 (stereo unspecified)	-1%	2%	·	-16%
COc1cccc(CN2CCC3(CCC(CNC(=O)c4ccccc4)O3)CC2)c1 (stereo unspecified)	·	1%	·	·
Cc1ccc(C(=O)NCCc2nnc3n2CCN(Cc2ccnc4ccccc24)CC3)c(C)c1	·	-1%	·	·
COc1cccc(-c2nc(=S)c3c(n2Cc2ccco2)CCCC3)c1	-2%	6.3µM*	-1%	-6%
Nc1c(C(=O)N2CCOCC2)sc2nc(N3CCOCC3)c3c(c12)CCCC3	-5%	-1%	0%	5%
COc1ccc(OC)c(/C=C/c2nc3ccccc3[nH]c2=O)c1	?	16%	·	22µM*

Bioassay records from PubChem BioAssay.
